# According to PubChem BioAssay AID2283336 (EPA ToxCast):
# Inconclusive results are not listed. Calls of active or inactive are those of the source. The calls were made as follows: active = hit-call score of the fitted dose curve at least 0.9, where 1 is the maximum; inconclusive = response in the unintended direction; inactive = score below 0.9.
# Target: Kcnn1 (gene 54261) (UniProt P70606)
# Assay: NVS_IC_rKCaCh: NovaScreen (NVS) Ion Channel Assay for Potassium Channel, Ca2+ Act., VI (KCaCh)
# Method in brief: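 Filter-based scintillation counting of radioligand bound to rat forebrain membrane preparations, measured 1 h after compound addition. Primary screen used 25 uM in duplicate, with concentration-response follow-up; signal decrease relative to DMSO marks activity.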
# Chain of Kcnn1 (gene 54261) (P70606 whole entry, looked up): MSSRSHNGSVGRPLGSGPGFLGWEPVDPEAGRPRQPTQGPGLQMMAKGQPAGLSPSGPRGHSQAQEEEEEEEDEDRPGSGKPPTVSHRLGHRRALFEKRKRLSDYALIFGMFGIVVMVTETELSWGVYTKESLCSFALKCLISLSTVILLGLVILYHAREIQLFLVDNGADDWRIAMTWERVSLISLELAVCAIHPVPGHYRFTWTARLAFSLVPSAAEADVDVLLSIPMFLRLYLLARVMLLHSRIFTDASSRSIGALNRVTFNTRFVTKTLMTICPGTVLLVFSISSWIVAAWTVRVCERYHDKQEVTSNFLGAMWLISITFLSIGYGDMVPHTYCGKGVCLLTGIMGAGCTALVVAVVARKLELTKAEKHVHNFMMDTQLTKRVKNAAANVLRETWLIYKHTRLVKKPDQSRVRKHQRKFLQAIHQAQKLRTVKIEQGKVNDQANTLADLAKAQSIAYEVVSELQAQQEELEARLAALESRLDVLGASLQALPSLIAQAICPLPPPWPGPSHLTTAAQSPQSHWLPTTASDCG
smiles,measurement,value
CN(C)c1ccc(C(=C2C=CC(=[N+](C)C)C=C2)c2ccc(N(C)C)cc2)cc1,AC50,16.5 µM (active)
